# Reference: PubChem BioAssay (NCI)
# This is part of a sample that, as a whole, favours compounds with a hit. Of some 83,000 tested, about 20% had one in any assay.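 Cell lines were cultured in 96-well plates, exposed to a single compound concentration, and assessed for percent growth 48 hours later.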 A number with no mark means an inactive call. Active and inactive are the calls of the source. How the source made its calls: active means growth percent below 10; inactive means the rest.
# Legend:
# Assay in all cases: NCI-60 one-dose screen, 48 h (100 = growth as untreated, 0 = no growth, -100 = all killed)
# Settings in all cases: 10 µM unless noted
# [1] = tested on: DU-145 prostate
# [2] = tested on: K-562 leukemia
# [3] = tested on: MALME-3M melanoma
# [4] = tested on: MDA-MB-231 breast
# [5] = tested on: RXF 393 renal
# [6] = tested on: SF-268 CNS
# [7] = tested on: SF-295 CNS
# [8] = tested on: SF-539 CNS
# [9] = tested on: UACC-257 melanoma
# [10] = tested on: M14 melanoma
Structure (SMILES),growth [1],growth [2],growth [3],growth [4],growth [5],growth [6],growth [7],growth [8],growth [9],growth [10]
N#Cc1c(N)nc(Nc2nc3ccccc3[nH]2)nc1-c1ccc(Cl)cc1,123%,92.3%,125%,106%,114%,101%,112%,111%,109%,103%
CCCCCCCCCCCC(=O)OC(C)C(=O)Nc1ccccc1 (stereo not given),106%,97.7%,96.3%,109%,117%,102%,85.7%,98.9%,99.7%,96.9%
CCCCCCCCc1ccc(OCCOCC[N+](C)(C)CC)cc1 (tested in a mixture with another compound),64.5%,22.8%,-19.9% (active),22.2%,50.3%,23%,97.2%,18.4%,12.9%,44.5%
COc1cc(-c2cc3cnccc3c3nc(N)c4ccncc4c23)cc(OC)c1OC,62.3%,24.1%,59.8%,42.9%,8.24% (active),49.4%,67.3%,38%,92.2%,68.1%
COC(=O)c1ccc2[nH]c(O)c(C(=Nc3ccc(N(C)C(=O)CN4CCN(C)CC4)cc3)c3ccc([N+](=O)[O-])cc3)c2c1,47.3%,1.99% (active),-1.29% (active),70.2%,33.9%,45.3%,55.2%,38.9%,85.4%,32.1%
Clc1ccc(N/N=C(/c2ccccc2)c2ccccn2)nc1,42%,15.5%,50.5%,30.7%,74.6%,37.8%,41.2%,41.3%,13.4%,28.9%
CC(C)(C)C(=O)OCOP(=O)(OCOC(=O)C(C)(C)C)C1CC(O)N(O)C1=O (stereo not given),44.4%,15.2%,41.2%,42.7%,1.26% (active),13.3%,67%,39.3%,63.1%,55.6%
Cc1nc2c(nnn2-c2ccccc2)c2nc(-c3ccccc3)oc(=O)c12,117%,106%,115%,109%,109%,108%,101%,97.7%,123%,102%
C[C@]12C=CC(=O)C=C1[C@@H](F)C[C@@H]1[C@@H]2[C@@H](O)C[C@@]2(C)[C@H]1CC[C@]2(O)C(=O)CO,95.1%,125%,81.8%,80.6%,126%,96.9%,123%,96.1%,96.1%,92.5%
COc1cc(-c2nn(-c3ccc(NC(=O)Nc4cc(C(F)(F)F)cc(C(F)(F)F)c4)cc3)cc2-c2ccncc2)ccc1Cl,16.8%,17.2%,-1.21% (active),-18.7% (active),-2.81% (active),14.1%,-34.8% (active),15.8%,-1.38% (active),4.73% (active)
COc1ccc(C(=O)NCCNc2nccc(-c3c(-c4ccc(F)cc4)nc4sccn34)n2)cc1,59.1%,59.5%,76%,62.2%,72%,59.2%,61.6%,79.1%,89%,55.6%
CC(C)(CNC1CCCCC1)OC(=O)c1ccccc1,104%,94.1%,99.2%,110%,102%,107%,94.1%,108%,110%,102%
CCn1cc(C(=O)O)c(=O)c2cc(F)c(N3CCN(S(=O)(=O)c4ccc(Cl)cc4)CC3)cc21,31.7%,21.4%,23.8%,41.1%,13.4%,22.7%,3.94% (active),21.7%,29%,18.9%
CCOC(=O)c1c2c(cn1Cc1ccccc1)-c1oncc1CC2,107%,101%,114%,90.6%,93.3%,83.6%,98.5%,86%,112%,111%
